Screening results from PubChem BioAssay.
Only some compounds are listed: those with a hit (about 8.1% of all), similar ones and a draw of the others.
MCF10A rereplic: induces DNA re-replication in MCF 10a normal breast cells. Potency, µM (highest dose often 46.1 µM), actives largely listed as activators. MCF 10A DNA re-replication, Hoechst nuclear intensity, 48 h. 350,000 compounds, 2.9% hits. AID 624296; also: nearly all actives have a fitted effect of over 50% in size
KB-V1 MDR tox: KB-V1 MDR subline cytotoxicity. 400,000 compounds, 3.4% hits. KB-V1 MDR cells viability, CellTiter-Glo, 72 h. AID 1347076. Potency, µM (series often up to 46.1 µM), actives largely listed as cytotoxic; also: nearly all actives have a fitted effect of over 60% in size
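KB-V1 cells (P-gp-expressing MDR subline of KB-3-1) in phenol-red-free DMEM with 10% FBS were exposed to library compounds over a concentration series for 72 h at 37 degrees C. Viability read by CellTiter-Glo luminescence; concentration-effect curves fitted after normalization.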
KB-3-1 tox: kills parental KB-3-1 adenocarcinoma cells; KB-3-1 viability, CellTiter-Glo ATP luminescence, 72 h; Potency, µM (titrated, usually from 46.1 µM), usual class: cytotoxic; 400,000 compounds, 1.4% hits; AID 1347075; also: nearly all actives have a fitted effect of over 60% in size
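Here the drug-naive KB-3-1 line serves as comparator for MDR sub-line selectivity; cells received compound titrations, 72 h at 37 °C, then CellTiter-Glo readout.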
SW480 rerep: inducers of DNA re-replication in SW480 colon cancer cells | SW480 DNA re-replication, Hoechst DNA content imaging, 48 h | 340,000 compounds, 1.8% hits | AID 624297 | Potency, µM (titrated, usually from 46.1 µM), most hits filed as activators; also: nearly all actives have a fitted effect of over 55% in size
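Image-based DNA-content assay: after two days of treatment, nuclei were labelled with the DNA dye Hoechst and imaged, and hits were compounds raising the count of nuclei showing high fluorescence intensity.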
ELG1 repair inh: ELG1-dependent DNA repair inhibition. HEK293T ELG1-luciferase reporter, luminescence, 16 h; DNA damage induced by 5-fluorouridine. Potency, µM (top dose mostly 46.1 µM), hits mostly inhibitors. 330,000 compounds, 2.3% hits. AID 504467; also: nearly all actives have a fitted effect of over 55% in size
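Quantitative HTS, concentration-response format. 2,000 cells/well co-treated with 5-fluorouridine and compound, 16 hr in 5% CO2 at 37 °C; ONE-Glo luminescence read after 30 min.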
A number is an active result; [ ] = another dose, or the depositor's remark. Calls follow the shape of the dose curve; as a rule, active = well fitted curve in the direction sought with a large enough effect; inconclusive = small, poorly fitted or top-dose-only effect, or another doubt; inactive = no such curve, though single readings can be large; an effect the other way counts as inactive or inconclusive.

Cc1nc2ccccc2n1-c1ccccc1 was read as MCF10A rereplic inactive, KB-V1 MDR tox inactive, KB-3-1 tox inactive, SW480 rerep inactive and ELG1 repair inh inactive.
Screening O=C(Nc1ccc(N2CCCC2)c(Cl)c1)c1ccc([N+](=O)[O-])o1 returned MCF10A rereplic 2.91µM, KB-V1 MDR tox inconclusive, KB-3-1 tox inconclusive, SW480 rerep inactive and ELG1 repair inh inconclusive.
`Cn1c(-c2c(N)n(C3CCCC3)c3nc4ccccc4nc23)nc2ccccc21` gave MCF10A rereplic 5.2µM, KB-V1 MDR tox 21µM, KB-3-1 tox 16µM, SW480 rerep 12µM and ELG1 repair inh inconclusive.
For Cc1sc2ncnc(N3CCN(CCOc4ccc(Cl)cc4)CC3)c2c1C the results were MCF10A rereplic 18µM, KB-V1 MDR tox inconclusive, KB-3-1 tox inconclusive, SW480 rerep inconclusive and ELG1 repair inh inconclusive.
`O=C(Nc1ccc(Cl)c(NC(=O)c2cccs2)c1)c1ccco1` gave MCF10A rereplic inactive, KB-V1 MDR tox inactive, KB-3-1 tox inactive, SW480 rerep inactive and ELG1 repair inh inactive.
`COCOCCn1cc(CN2CCS(=O)(=O)N(Cc3ccc(-c4ccncc4)cc3)C(CC(C)C)C2=O)nn1` (configuration not stated) gave KB-V1 MDR tox inactive and KB-3-1 tox inactive.
`COc1cc2ccccc2cc1C(=O)Nc1ccc(Cl)c(-c2nc3ccccc3o2)c1` gave KB-V1 MDR tox inactive and KB-3-1 tox inactive.
For CCOC(=O)C(C)(C)NS(=O)(=O)c1ccc(Cl)c([N+](=O)[O-])c1 the results were MCF10A rereplic inconclusive, KB-V1 MDR tox inactive, KB-3-1 tox inconclusive, SW480 rerep inactive and ELG1 repair inh inactive.
For CNC(=S)NNC(=O)c1oc2nc(-c3ccccc3)cc(C)c2c1N the results were MCF10A rereplic 2.6µM, KB-V1 MDR tox inactive, KB-3-1 tox inactive, SW480 rerep 6.5µM and ELG1 repair inh inactive.
COc1ccc(N2C[C@H](C)[C@@H](CC(=O)Nc3ccc(Br)cc3)C2=O)cc1 was read as KB-V1 MDR tox inactive and KB-3-1 tox inactive.
Screening CCOc1ccc(-c2cc(NC(=O)Nc3ccccc3C(F)(F)F)c(C(=O)OC)s2)cc1 returned KB-V1 MDR tox inactive and KB-3-1 tox inactive.
Fc1cccc(F)c1-n1c(CN2CCOCC2)csc1=S was read as MCF10A rereplic inactive, KB-V1 MDR tox inactive, KB-3-1 tox inactive, SW480 rerep inactive and ELG1 repair inh inactive.
COC(=O)c1cn(NC(=O)/C=C/c2cc(OC)ccc2OC)c(=O)c2ccccc12 was read as MCF10A rereplic inactive, KB-V1 MDR tox 8.2µM, KB-3-1 tox inactive, SW480 rerep inactive and ELG1 repair inh inactive.
`O=C(c1ccc(CS(=O)Cc2ccc(Cl)cc2)o1)N1CCN(c2ccccn2)CC1` (configuration not stated) gave MCF10A rereplic inactive, KB-V1 MDR tox inconclusive, KB-3-1 tox inactive, SW480 rerep inactive and ELG1 repair inh inconclusive.
COCCOC(=O)c1c(NC(=O)CN2CCc3ccccc32)sc(C(N)=O)c1C was read as MCF10A rereplic inactive, KB-V1 MDR tox inactive, KB-3-1 tox inactive, SW480 rerep inactive and ELG1 repair inh inconclusive.
For Cc1ccc(CNC(=O)c2cc3sccc3n2Cc2ccc(F)cc2)cc1 the results were KB-V1 MDR tox inactive and KB-3-1 tox inactive.
Cc1ccc(S(=O)(=O)N2CCOCC2)cc1C(=O)N(Cc1nnc(-c2ccccc2Cl)o1)C1CC1 was read as MCF10A rereplic inactive, KB-V1 MDR tox inconclusive, KB-3-1 tox inactive, SW480 rerep inactive and ELG1 repair inh 10µM.
Screening Cc1ccc(C(=O)COC(=O)C2CC3CCCC(C2)C3=O)cc1[N+](=O)[O-] (configuration not stated) returned MCF10A rereplic inactive, KB-V1 MDR tox inactive, KB-3-1 tox inactive, SW480 rerep inactive and ELG1 repair inh inactive.
C#CCSc1nnnn1-c1ccc(OCC)cc1 was read as MCF10A rereplic inactive, KB-V1 MDR tox inactive, KB-3-1 tox inactive, SW480 rerep inactive and ELG1 repair inh inactive.
For CCOc1cc(CN2CCCC(N3CCN(c4ccc(F)cc4)CC3)C2)ccc1OC (configuration not stated) the results were MCF10A rereplic 4.1µM, KB-V1 MDR tox inactive, KB-3-1 tox inactive, SW480 rerep inactive and ELG1 repair inh inactive.
Screening CC1(C(=O)Nc2cccc3cccnc23)CCN1C(=O)Cc1ccc(Cl)cc1Cl (configuration not stated) returned KB-V1 MDR tox inconclusive and KB-3-1 tox inactive.
NC(=O)CCC(NC(=O)c1ccc(Cl)cc1)C(=O)NCCc1ccc2c(c1)OCCO2 (configuration not stated) was read as MCF10A rereplic inactive, KB-V1 MDR tox inactive, KB-3-1 tox inactive, SW480 rerep inactive and ELG1 repair inh inactive.
Screening O=C(Nc1cccnc1)c1ccc(CN2CCc3ccccc3C2)cc1 returned MCF10A rereplic inactive, KB-V1 MDR tox inconclusive, KB-3-1 tox inactive, SW480 rerep inactive and ELG1 repair inh 8.2µM.
For O=C(/C=C/c1ccc(O)c([N+](=O)[O-])c1)c1ccc2ccccc2c1 the results were MCF10A rereplic 7.31µM, KB-V1 MDR tox inactive, KB-3-1 tox inactive, SW480 rerep inconclusive and ELG1 repair inh inactive.
For CCOCCCn1c(=O)c(NC(=O)c2ccc(OCC)cc2)c2n(c1=S)CCCCC2 the results were MCF10A rereplic inactive, KB-V1 MDR tox 8.2µM, KB-3-1 tox inactive, SW480 rerep inactive and ELG1 repair inh inactive.
`Cc1ccc(N=C2NC(=O)CC(C(=O)Nc3cc(C(F)(F)F)ccc3Cl)S2)cc1` (configuration not stated) gave KB-V1 MDR tox inactive and KB-3-1 tox inactive.
Screening O=C(CSc1ccc(Cl)cc1)N1CCN(c2ccc(Cl)cc2[N+](=O)[O-])CC1 returned MCF10A rereplic 18.4µM, KB-V1 MDR tox inconclusive, KB-3-1 tox inactive, SW480 rerep inactive and ELG1 repair inh inactive.
`C/C(=N\N=C(/N)c1nonc1N)c1ccc2c(c1)OCO2` gave MCF10A rereplic inactive, KB-V1 MDR tox 1.5µM, KB-3-1 tox 6.5µM, SW480 rerep inactive and ELG1 repair inh inconclusive.
`COc1cc2oc(=O)cc(CN3CCCCC3)c2cc1Cl` gave KB-V1 MDR tox inactive and KB-3-1 tox inactive.
Screening Cc1csc2c(N3CCN(C(=S)Nc4ccc(C(F)(F)F)cc4)CC3)ncnc12 returned MCF10A rereplic inconclusive, KB-V1 MDR tox inactive, KB-3-1 tox inactive, SW480 rerep inactive and ELG1 repair inh inconclusive.
COc1ccc(OC)c(-c2nnc3n2N=C(c2ccc(OC)c(OC4CCOC4)c2)CS3)c1 (configuration not stated) was read as MCF10A rereplic inconclusive, KB-V1 MDR tox inconclusive, KB-3-1 tox 0.12µM, SW480 rerep inconclusive and ELG1 repair inh inconclusive.
Screening CCn1cc(C(=O)NCc2ccc3c(c2)OCO3)c(=O)c2cc(S(=O)(=O)N(C)C)ccc21 returned MCF10A rereplic inactive, KB-V1 MDR tox inconclusive, KB-3-1 tox inactive, SW480 rerep inactive and ELG1 repair inh 16.4µM.
`CNC(=O)c1ccccc1Sc1ccccc1C#N` gave MCF10A rereplic inactive, KB-V1 MDR tox inactive, KB-3-1 tox inactive, SW480 rerep inactive and ELG1 repair inh inactive.
